# Test results: PubChem BioAssay AID720579 (National Center for Advancing Translational Sciences (NCATS), 2013)
# In all, about 310,000 compounds went through this assay and about 1,900 (0.61%) were called active. Not shown: some 8% with an inconclusive outcome. The call rests on the fitted dose curve; tested in A549 cells. Only a selection was taken, and actives are over-represented in it overall.
# Test: qHTS for Stage-Specific Inhibitors of Vaccinia Orthopoxvirus: mCherry Reporter Primary qHTS; further: nearly all actives have a fitted effect of over 35% in size
# Conditions: Vaccinia virus mCherry reporter infection, fluorescence; series mostly up to 36.5 µM; activity change, negative = inhibition: at the top concentration
# On the % scale 0 is the no-effect control and ±100 the full control effect; potency means the concentration at half of the fitted maximal effect.
SMILES,outcome,"activity change, negative = inhibition",Potency
COC(=O)c1ccc2nc(-c3ccccc3)c(Cc3ccc(OC)cc3C)n2c1,inactive,–,–
CCOc1ccc(C(=O)NC(C(=O)NCc2ccccn2)C(C)C)cc1 (centres undefined),–,-1.03% (inactive),–
O=C(CCCN1C(=O)/C(=C/c2cccs2)SC1=S)Nc1ccc(O)cc1,–,–,10 µM (active)
CCc1nc2c(OCc3ccccc3)cccn2c1N(C)C(=O)c1ccco1,inactive,–,–
SCc1nc2ccc(Cl)cc2[nH]1,–,-20.9% (inactive),–
COc1ccc(C(=O)Oc2cc(/C=N/NS(=O)(=O)c3ccc(C)cc3)ccc2OC)cc1,–,-0.0272% (inactive),–
CCc1nc2c(OCc3cccc(OC)c3)cccn2c1N(C)C(=O)C(C)C,–,-4.52% (inactive),–
COc1cccc(/C(C)=N/Nc2ncc(Cl)cc2Cl)c1,inactive,–,–
COC(=O)c1ccccc1N=NNc1ccc([N+](=O)[O-])cc1,–,-7.96% (inactive),–
CC(=O)c1cccc(-c2cnc3c(NC=O)cc(-c4ccccc4Oc4ccccc4)cn23)c1,–,-26.7% (inactive),–
CCCCCCCCN1C(=O)[C@H](CC(=O)NCc2cccc3ccccc23)C[C@@]2(C(=O)OC)CCCCC=C12,–,-22.5% (inactive),–
COc1cc(CNc2ncnc3c2ncn3[C@H]2CN(Cc3cccs3)C[C@@H](CO)O2)cc(OC)c1OC,inactive,–,–
CC1C(C)N(C(=O)CCl)c2ccccc2N1C(=O)CCl (centres undefined),–,–,8.91 µM (active)
CC(C)n1ncc2c(C(=O)N3CCN(Cc4cccs4)CC3)cc(C3CC3)nc21,inactive,–,–
CC(=O)N1Cc2cc(C(=O)NCc3cccc(F)c3)nc(-c3cccc(C4=CCCC4)c3)c2[C@H]1CCO,–,-22.7% (inactive),–
O=C(CNC(=O)c1cccnc1)N/N=C/c1cccnc1,–,-10.6% (inactive),–
COC(=O)[C@]12CCCCC=C1N(Cc1ccco1)C(=O)[C@H](CC(=O)NCCCCc1ccccc1)C2,–,8.49% (inactive),–
CCOC(=O)N/N=C/c1cccnc1,–,-7.27% (inactive),–
CC1(C(=O)Nc2cccnc2)Cc2c(-c3ccccc3)ccnc2O1 (centres undefined),–,3.66% (inactive),–
COc1ccc(CC(=O)NC(C)CCc2ccccc2)cc1 (centres undefined),inactive,–,–
Cc1cccc(Nc2cc(C)nc(-n3nc(C)cc3C)n2)c1,–,-3.8% [at 7.34 µM] (inactive),–
COc1ccc(NS(=O)(=O)c2ccc(NC(=S)NC(=O)/C=C/c3ccc(C)cc3)cc2)nn1,–,-23.6% (inactive),–

SMILES,outcome,"activity change, negative = inhibition",Potency
CCOc1ccc(-c2cc(C(=O)N/N=C/c3ccc(O)cc3)c3ccccc3n2)cc1,–,–,3.98 µM (active)
CCC(C)C(=O)O[C@@H]1C[C@@]2(C)C(c3ccoc3)OC(=O)CC23OC2(C)O[C@@]14[C@@]1(C)C(CC(=O)OC)C5(C)CC1(O)C(O)(C5OC(=O)C1(C)OC1C)C(OC(C)=O)[C@@]34O2 (some centres undefined),–,-8.3% (inactive),–
COc1cc2nc(N3CCCN(C)CC3)nc(NC3CC3)c2cc1OC,–,-9.78% (inactive),–
O=C(Nc1ccc(NC(=O)c2ccccc2F)cc1)c1ccccc1F,–,-15% (inactive),–
O=C(COc1cc(Cl)c(Cl)cc1Cl)NCCc1ccccn1,–,-7.58% (inactive),–
COc1ccc2c(c1O)-c1cccc3c1[C@@H](C2)N(C)CC3,–,-17.5% (inactive),–
COc1ccc(C(=O)C(OP(=O)(OC)OC)c2ccccc2OC)cc1 (centres undefined),–,-25.3% (inactive),–
CCOc1ccc(C(NC(=O)c2cc(OC)c(OC)c(OC)c2)c2cc(Cl)c3cccnc3c2O)cc1 (centres undefined),–,–,10 µM (active)
FC(F)(F)c1cccc(N/N=C/c2ccccc2)c1,–,-17.6% (inactive),–
COc1cc(C=C(OC(C)=O)c2ccc3c(c2)OCO3)cc(OC)c1OC,–,12.3% (inactive),–
CCN(CC)c1ccc(/C=C/c2c(C)cnc3ccc(C)cc23)cc1,–,-7.34% (inactive),–
CN(C(=O)c1cccc(NC(=O)Cc2cccc(NC(=O)C3CCCN(C(=O)C4CC4)C3)c2)c1)C1CCC1 (centres undefined),–,-2.68% (inactive),–
Oc1ccc(N=Nc2nccs2)c(O)c1,–,–,3.98 µM (active)
COc1cc2nc(N3CCCN(C)CC3)nc(NC(C)C)c2cc1OC,–,-17.2% (inactive),–
Cc1[nH]c2ccccc2c1C(=O)c1cc([C@H](NC(=O)OC(C)(C)C)C(C)C)sc1N,–,-10.6% (inactive),–
C=CCC[C@H](Cc1ccc(F)cc1)C(=O)OC[C@@H](NC(=O)[C@@H](CC=C)CC(=O)N[C@H](CO)Cc1ccccc1)C(C)(C)C,–,–,12.6 µM (active)
O=C(COc1ccccc1C(=O)Nc1ccccc1)Nc1cccc(F)c1,–,-27.2% (inactive),–
CCN(CC)S(=O)(=O)c1ccc(N2CCN(C)CC2)c(NC(=O)Nc2ccccc2F)c1,–,-18.6% (inactive),–
COC(=O)C1=CN(Cc2ccc(OC)c(OC)c2)C=C(C(=O)OC)C1c1cccs1,–,-12.4% (inactive),–
COc1cccc(CNCCc2c[nH]c3ccccc23)c1OCc1ccccc1F,–,–,10 µM (active)
O=C(NNC(=O)c1ccccc1O)c1ccccc1O,–,–,15.8 µM (active)
CSc1nc(-c2ccccc2)nc(C(Cl)Cl)n1,–,–,12.6 µM (active)
